Measurements published in ChEMBL document CHEMBL3988442, “University of Dundee, Small-Polar-MMV Screening Library” (2021).
About 1,200 (3.2%) of roughly 38,000 compounds showed an effect of 50% or more. The median lay at about -58%. This excerpt belongs to a sample that is enriched for strong results.

tested on: Plasmodium falciparum; assay: Calibr Malaria Delayed Death Assay SOP; format: functional, organism-based; set-up: scale not given: in the data most compounds retested in dose-response had high values; conditions: concentration 4.99e-06 (unit not given; other assays of the set use mol/L)

| SMILES | Percent Effect |
| --- | --- |
| CCc1nccn1-c1cncc(C2CCCN2Cc2ccccn2)n1 (configuration not stated) | -28.75% |
| CCOC1CCN(C(=O)c2ccc(-n3ncc(C#N)c3N)cc2)CC1 | -36.9% |
| Cc1ncc(-c2ccnc(N3CCC[C@@H]3CO)n2)c(-c2cccnc2)n1 | -29.65% |
| Cl.Cl.c1ccc2c(c1)C(NC1CCCC1)CC21CCNCC1 (configuration not stated) | 74.54% |
| Cc1oncc1C(=O)N1CCC2(CCN(Cc3cccnc3)C2=O)C1.O=C(O)C(F)(F)F (configuration not stated) | -151.7% |
| Cc1cc(N2CCC(c3ncc[nH]3)CC2)nc(N)n1 | -29.26% |
| Cn1ccnc1CCC1CCCCN1Cc1nccn1C (configuration not stated) | 23.43% |
| COCCCC1(C(=O)O)CCCN(C(=O)c2ccc(Cl)cc2F)C1 (configuration not stated) | -104.4% |
| CSc1ccc(CNC2CCN(CCc3ccncc3)CC2)cc1 | 92.6% |
| O=C(NC1CCNCC1)C1(N2CCCCC2)Cc2ccccc2C1 | 62.66% |
| Cc1cnn(CC2CCCCN2Cc2ncc(C(C)(C)C)o2)c1 (configuration not stated) | 9.696% |
| Cc1[nH]c2ccccc2c1-c1ccnc(N[C@@H](CO)C(C)C)n1 | -14.55% |
| OCC1(Cc2cccc(Cl)c2)CCCN(c2ncccn2)C1 (configuration not stated) | -87.85% |
| COc1ccc2c(c1)OCC(CNC(=O)c1ccc3[nH]nnc3c1)C2 (configuration not stated) | -64.67% |
| Fc1cnc(N2CCCC3(CCN(Cc4nccs4)C3)C2)nc1 (configuration not stated) | 21.75% |
| Cc1ccc(N2N=C(C(=O)O)S(=O)(=O)c3cccnc32)cc1 | -91.48% |
| OC(c1ccccn1)C1CCN(Cc2cc3n(n2)CCCNC3)CC1 (configuration not stated) | -111.2% |
| Cc1ccc(C(=O)N2CCO[C@H]3[C@H](OCC4CCOCC4)CC[C@@H]32)o1 | -19.31% |
| Cc1ccc(CN2Cc3nccn3CC(Cn3cncn3)C2)s1.O=C(O)C(F)(F)F (configuration not stated) | -180.8% |
| CC(C)c1nnc2n1CC(CNCc1cccnc1)CC2 (configuration not stated) | -95.11% |
| CC(Nc1ccc(Br)cc1)c1nc(C2CC2)no1 (configuration not stated) | -70.57% |
| CC(c1cccc(O)c1)N(C)S(=O)(=O)c1cccnc1 (configuration not stated) | 70.34% |
| O=C(CCc1ccccc1)NCC1CCN(Cc2cccs2)CC1 | -10.35% |
| CC(C)NC(=O)C1CN(C(=O)Cc2ccccc2)CC12CCOCC2 (configuration not stated) | -95.53% |
| c1ccc(CCN2CCN(c3ccc4nncn4n3)CC2)nc1 | -102.7% |
| Cl.Cl.O[C@@H]1C[C@@](CNCc2cccc(Cl)c2)(COc2cccnc2)C[C@@H]1O | 34.26% |

| SMILES | Percent Effect |
| --- | --- |
| Cn1cc(CN2CCS(=O)(=O)C(C)(C)C2)cn1 | -18.08% |
| Cc1cccc(S(=O)(=O)NCC(C)N2CCN(C)CC2)c1Cl (configuration not stated) | 80.79% |
| Cc1cc2n(n1)CC(CNCc1ccccc1Cn1cccn1)CN2 (configuration not stated) | -15.62% |
| CCOC[C@@H]1CC[C@H]2[C@H](CCN2C(=O)c2ccncc2F)O1 | -16.41% |
| CN(Cc1noc2c1CCCC2)C(=O)Nc1cccc(S(N)(=O)=O)c1 | -16.52% |
| COc1ccc(C)cc1CC(=O)N1CC[C@@]2(CCCO2)[C@@H](O)C1 | -95.97% |
| COC[C@@]12CCO[C@@H]1CCN(C(=O)Cc1ccc(C)cc1)C2 | -64.19% |
| CC(=O)N(C)c1nc(CN2CCCCC2Cn2cncn2)cs1 (configuration not stated) | -131.1% |
| CC(C)C(=O)N1CCC2(CN(CC3CCCC3)C2)C1.O=C(O)C(F)(F)F | -72.67% |
| CC1CCN(CCCNC(=O)c2ccc(N(C)S(C)(=O)=O)cc2Cl)CC1 | -35.22% |
| O=C(c1cc2c(F)cccc2[nH]1)N1CCC(Nc2cccnn2)CC1 | -107.1% |
| CCN(CC)CCn1cnc(-c2ccccc2)c1-c1cnn(CC)c1 | 18.58% |
| CC(C)N(C)CC(=O)NCc1ccccc1N1CCN(C)CC1 | 43.49% |
| Cc1cc(C(=O)NCc2ccco2)nn1C | -62.29% |
| CCOc1ccc(CN2CCNC(C(=O)NC3CC3)C2)cc1CO (configuration not stated) | -11.99% |
| CSc1ncnc(NCc2ccccc2F)c1C#N | -23.93% |
| Cc1cccc(CN2CC[C@@H]3[C@@H]2CCN3C(=O)c2cc(C)oc2C)n1.O=C(O)C(F)(F)F | -98.87% |
| CCN(CC)CC1CN(Cc2ccc(C)s2)Cc2nccn2C1.O=C(O)C(F)(F)F.O=C(O)C(F)(F)F (configuration not stated) | 66.72% |
| Cc1cc(N(Cc2ccccc2F)C2CC2)n2nc(C(F)(F)F)nc2n1 | -0.7756% |
| COCCO[C@@H]1CCN(C(=O)c2occc2C)[C@H]1Cc1cnn(C)c1 | -35.95% |
| Cn1cc(C2=CCN(CCCOc3ccc(C(N)=O)cc3)CC2)cn1 | -65.42% |
| O=C(O)CCC(=O)N1CCC(c2noc3cc(F)ccc23)CC1 | -92.3% |
| Cc1cc(C)n(C2CCCN(C(=O)Cc3cccs3)C2)n1 (configuration not stated) | -45.18% |
| Cc1csc(CNC(=O)NCC(O)c2ccc(F)c(F)c2)n1 (configuration not stated) | 2.8% |
| Cc1nn(C)cc1-c1ccnc(N(C)Cc2noc(C(C)C)n2)n1 | -38.19% |
| Fc1cccc(N2CCCC3(CN(Cc4cccnc4)CCO3)C2)c1.O=C(O)C(F)(F)F.O=C(O)C(F)(F)F.O=C(O)C(F)(F)F (configuration not stated) | 64.23% |
